# Abeta yeast res: qHTS for compounds that reverse cellular toxicity of Amyloid beta (A-beta) peptide in yeast: Primary Screen; 410,000 compounds, 0.063% hits; AID 1347071, 2019; yeast expressing A-beta42, growth rescue, OD600, 48 h; response scale: 0% DMSO, 100% iron-clioquinol control; Potency, µM (top dose mostly 46.1 µM), hits mostly activators; also: nearly all actives have a fitted effect of over 55% in size
#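 Yeast A-beta toxicity model in growth medium with pinned compounds, 48 h at 30 C; growth read as absorbance at 600 nm. Normalized to FeCl3/clioquinol equimolar mix (positive) and DMSO (negative).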
# aSyn rescue: qHTS of alpha-syn Inhibitors | Yeast expressing alpha-synuclein, growth rescue, BacTiter-Glo, 24 h | Potency, µM (highest dose often 46.1 µM), for inactives: top-dose growth rescue (activation), hits mostly activators | 370,000 compounds, 0.14% hits | AID 652106, 2013; also: % of control where 0% means no effect; nearly all actives have a fitted effect of over 65% in size
#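 Galactose-induced alpha-syn yeast (OD600=0.02, raffinose-pregrown) + pinned cpd, 24 hr, 30 deg C; growth by BacTiter-Glo luminescence. Growth restoration scores as activation.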
# TDP-43 yeast inh: qHTS of TDP-43 Inhibitors; TDP-43 expressing yeast growth rescue, BacTiter-Glo, 24 h; Potency, µM (doses to about 46.1 µM), for inactives: top-dose growth rescue (activation), most hits filed as activators; 410,000 compounds, 1.8% hits; AID 652104, 2013; also: % of control where 0% means no effect; nearly all actives have a fitted effect of over 50% in size
#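 Readout is BacTiter-Glo luminescence of cell growth, so inhibitors register as activators. TDP-43-expressing yeast at OD600=0.02 in galactose medium, after raffinose pregrowth to mid-log, were incubated with compound for 24 hr at 30 deg C.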
# FUS yeast rescue: qHTS for Suppressors of FUS Proteinopathy: Primary screen using FUS-linked yeast assay. Potency, µM (doses to about 76.6 µM), usual class: activators. AID 1347120, 2019. S. cerevisiae FUS-expressing, growth rescue, OD600, 24 h. 390,000 compounds, 0.24% hits;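 also: plate controls were DMSO vehicle for no effect and reference control for full effect; nearly all actives have a fitted effect of over 55% in size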
#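 Read-out: OD at 600 nm after 24hr at 30C, reporting rescue of FUS-induced yeast toxicity. Cells at OD 0.005 in galactose (2%) minimal medium; compounds tested in a dilution series; CP55940 titration from 92uM final as control.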
# * = called active by the depositor; i = inactive; u = inconclusive; x = no result shown; [ ] = another dose, or the depositor's remark. The list is not random: actives were taken first. Their share in the collection is about 2.1%. Calls follow the shape of the dose curve; as a rule, active = well fitted curve in the direction sought with a large enough effect; inconclusive = small, poorly fitted or top-dose-only effect, or another doubt; inactive = no such curve, though single readings can be large; an effect the other way counts as inactive or inconclusive. Potency is read from the fitted curve at half-maximal effect.
SMILES,Abeta yeast res,aSyn rescue,TDP-43 yeast inh,FUS yeast rescue
COc1ccccc1-c1nc(-c2ccncc2)no1,i,x,11µM*,i
O=C(O)c1ccc([N+](=O)[O-])cc1-c1cc([N+](=O)[O-])ccc1C(=O)O,i,0%,1%,i
CCCCC#CC(CC)NCc1ccc(OC)cc1OC (stereo not drawn),x,x,x,i
CC(C)Cc1cc(C(=O)N2CCN(c3ccc(F)cc3)CC2)no1,i,8%,22µM*,i
CCn1c2ccccc2c2cc(/C=C3/C=Cc4ccccc43)ccc21,x,0%,x,x
CCC(C)c1ccccc1OCCn1c(CCNC(=O)C2CCCCC2)nc2ccccc21 (stereo not drawn),x,5%,x,x
C[C@H](NC(=O)c1ccco1)C(=O)Nc1nc(-c2ccccn2)cs1,i,-3%,16%,x
Cc1cccc(-n2ncc(C(=O)N3CCN(Cc4ccccc4)CC3)c2C2CCN(C(=O)OC(C)(C)C)CC2)c1,i,x,-12%,i
O=C(COc1ccccc1C(=O)Nc1ccccc1)Nc1ccccc1F,x,-1%,x,x
COc1ccccc1N1CCN(C(=O)c2cc(C3CC3)on2)CC1,i,1%,13µM*,i
CCN(CC)C(=O)[C@H]1C[C@H](CC(=O)NCc2ccco2)C(=O)N2CCc3c([nH]c4ccc(Cl)cc34)[C@]12C,i,11%,28%,i
CC(=O)c1cccc(NC(=S)N2CCc3ccccc32)c1,i,6%,u,i
O=[N+]([O-])c1ccc(/C=C/c2ccnc3ccccc23)c([N+](=O)[O-])c1,x,5%,x,x
CN(C)S(=O)(=O)c1ccc(NC(=O)CSc2nc3ccccc3n2-c2ccccc2)cc1,i,-1%,-33%,6.3µM*
COC(=O)[C@]12C[C@H](CC(=O)N3CCOCC3)C(=O)N(CCc3ccc(OC)c(OC)c3)C1=C[C@H](COCc1ccccc1)O[C@@H]2C,x,x,x,i
CCn1c2ccccc2c2nc3ccccc3nc21,i,-5%,10µM*,i
Cc1cccc(-n2c(SCc3cc(=O)n4ccsc4n3)nc3ccccc32)c1,i,11%,22µM*,i
O=C(O)c1ccc(/C=C/C(=O)c2ccc3c(c2)OCCCO3)cc1,i,6%,2%,i
CCc1ccc(S(=O)(=O)NCc2cccn2Cc2cccc(C)c2)cc1,i,x,-1%,i
O=C(CSc1ccc(F)cc1)N1CCC(c2nc3ccccc3s2)CC1,i,27%,22µM*,i
O=C1CCCC2=C1C(c1ccc(Cl)cc1)N=C(Nc1nc3ccccc3o1)N2 (stereo not drawn),x,5%,x,x
CN1CCc2nc3sc(C(=O)Nc4ccccc4OC(F)(F)F)c(N)c3cc2C1,i,x,18µM*,u
COCCN(Cc1cccs1)S(=O)(=O)c1cc(-c2cc(C)no2)ccc1C,i,x,35µM*,i
COc1cc(S(=O)(=O)N2CCN(C(=O)c3ccco3)CC2)c(OC)cc1C,i,0%,2%,i
Cc1ccc(-c2nc(N)s[n+]2-c2ccccc2)cc1,i,10%,u,x
SMILES,Abeta yeast res,aSyn rescue,TDP-43 yeast inh,FUS yeast rescue
CC(C)c1cc(-c2cc(C(=O)NCc3ccccc3)on2)nc(NCC2CC2)n1,i,u,16µM*,i
COc1ccc(CCNc2ncnc3c2cnn3-c2cc(Cl)ccc2C)cc1,i,x,20µM*,i
CSc1nnc2c3cc(F)ccc3n(C)c2n1,i,2.8µM*,6.3µM*,i
COc1cc2c(cc1OC)C(C)N(C(=O)c1cccc([N+](=O)[O-])c1)CC2 (stereo not drawn),i,22µM*,13µM*,i
COc1cccc(C2c3[nH]c4ccccc4c3C[C@H]3C(=O)N(C4CC4)CC(=O)N23)c1 (stereo partly drawn),i,0%,21%,i
CCn1c(SCC(=O)Nc2ccc(C(C)C)cc2)nnc1-c1ccc(C(C)(C)C)cc1,x,x,x,i
Cc1ccc(Cl)cc1N1CCN(C(=O)CCn2c(=O)c3cccn3c3cccnc32)CC1,i,x,u,i
Fc1ccc(N/N=C/c2ccc(N3CCOCC3)cc2)c(F)c1,i,13%,18µM*,i
Cc1cccc(NC(=S)NCc2ccco2)n1,13µM*,1%,u,i

# High-throughput results from PubChem.
